# Screening results from PubChem BioAssay.
# ABCB6 inh MLPCN = ABCB6 transporter inhibitors, primary screen, K562-ABCB6 cells, flow cytometry, MLPCN library; 360,000 compounds, 0.19% hits; K562-ABCB6 porphyrin accumulation, 1 h; hits give low values; fluorescence ratio to DMSO, % at 10 µM;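 active = fluorescence ratio to DMSO below 75%, the collection mean minus 3 SD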;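 note: signal is porphyrin accumulated inside mitochondria; 100% equals median channel fluorescence of DMSO control wells; lower ratio means ABCB6 inhibition with less porphyrin fluorescence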
# CRFR2-BP antag = antagonists of CRF-BP/CRF-R2 complex, primary screen, cell-based, HEK293, calcium dye fluorescence, uHTS | CRF-induced calcium fluorescence | 350,000 compounds, 0.59% hits | inhibition, % at 11.8 µM | AID 588475, 2011;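 active = inhibition of the ligand-induced calcium signal above about 50% at the single tested concentration, limit read from the data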
# MEKK2 mut-MEK5 = MEK5 binding signal on mutant MEKK2 PB1, primary screen, biochemical, multiplex bead flow cytometry, Alexa488-MEK5; 290,000 compounds, 0.35% hits; percent response, % at 10 µM; Alexa488-MEK5 binding to MEKK2 mutant; in the data active = percent response above about 24%, passing the limit was not always enough
# MEKK3 PB1 HTS = modulators of MEKK3-MEK5 PB1 binding, primary screen, biochemical, wildtype MEKK3, multiplex bead flow cytometry, Alexa488-MEK5 | Mitogen-activated protein kinase kinase kinase 3 (Homo sapiens), Q99759 | bead-based flow cytometry, Alexa488-MEK5 binding to MEKK3; actives lie on both sides; 0 = blocked by unlabeled MEK5, 100 = vehicle | binding response (% of control), % at 10 µM | 290,000 compounds, 1.4% hits;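 active = binding response more than 3 SD above or below the average of its plate-row segment, actives on both sides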;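 note: Alexa488 bead fluorescence after subtracting the streptavidin-only scavenger bead signal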
# Target sequence (Q99759 whole entry, looked up): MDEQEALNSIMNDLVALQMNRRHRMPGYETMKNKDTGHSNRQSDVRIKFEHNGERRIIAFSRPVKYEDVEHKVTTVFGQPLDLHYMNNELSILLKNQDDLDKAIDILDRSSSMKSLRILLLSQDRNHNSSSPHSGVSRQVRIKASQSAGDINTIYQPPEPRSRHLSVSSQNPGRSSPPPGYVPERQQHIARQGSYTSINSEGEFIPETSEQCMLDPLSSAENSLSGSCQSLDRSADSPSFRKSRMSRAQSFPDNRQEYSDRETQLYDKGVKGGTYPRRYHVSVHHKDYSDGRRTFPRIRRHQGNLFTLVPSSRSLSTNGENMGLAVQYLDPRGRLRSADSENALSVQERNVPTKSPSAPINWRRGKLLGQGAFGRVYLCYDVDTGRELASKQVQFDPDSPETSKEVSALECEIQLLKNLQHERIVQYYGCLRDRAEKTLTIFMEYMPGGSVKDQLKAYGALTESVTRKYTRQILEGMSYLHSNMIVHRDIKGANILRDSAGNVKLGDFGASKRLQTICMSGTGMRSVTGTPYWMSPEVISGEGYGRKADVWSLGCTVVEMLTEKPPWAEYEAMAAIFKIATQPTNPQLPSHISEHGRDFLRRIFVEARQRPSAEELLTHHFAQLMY
# MEKK2 WT-MEK5 = modulators of MEK5 binding to wildtype MEKK2, primary screen, biochemical, multiplex bead flow cytometry, Alexa488-MEK5. Alexa488-MEK5 binding to MEKK2 WT; actives lie on both sides. binding response (% of control), % at 10 µM. 290,000 compounds, 1.1% hits; in the data active = binding response below about 67% or above about 130%
# CRFBP-R2 agonist = agonists of CRF-BP/CRF-R2 complex, primary screen, cell-based, HEK293, calcium dye fluorescence, uHTS | CRF-binding protein / CRF receptor 2 complex (human) | calcium dye fluorescence (FLIPR); percent of saturating CRF peptide response | activation, % at 13.2 µM | 350,000 compounds, 0.46% hits | AID 588473, 2011;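 active = activation of at least 50%, plus an integration ratio under a set limit after plate pattern correction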;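 note: plate controls were neutral control wells without compound for no effect and CRF at EC100 for full effect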
# * = called active by the depositor; · = no result given; [ ] = remark or other dose. Compounds with a hit are over-represented: about 2.9% of the library has one in this group of screens.
SMILES,ABCB6 inh MLPCN,CRFR2-BP antag,MEKK2 mut-MEK5,MEKK3 PB1 HTS,MEKK2 WT-MEK5,CRFBP-R2 agonist
COc1ccc(-c2csc(NC(=O)c3ccccc3NS(=O)(=O)c3ccc(C)cc3)n2)cc1,93,58*,10,101,99,10
Clc1cccc(-c2nnc(SC/C=C/c3ccccc3)n2Cc2ccco2)c1,92,60*,-1,101,94,9
COc1ccc([C@H]2CC(=O)C=C(C#CC(C)(C)C)C2)cc1,92,0,·,·,·,-1
CCOC(=O)c1ccc(NC(=S)N2CCSC2c2ccc(Br)cc2)cc1 (stereo not drawn),96,-100,1,95,122,101*
O=C(NNC(=O)c1ncc(Cl)c(Cl)c1Cl)c1ccc(F)cc1,97,-9,0,99,103,0
Cc1ccc(S(=O)(=O)c2nnn3c2nc(N2CCCCC2)c2ccccc23)cc1,91,51*,-1,101,101,2
O=C(NCCCCNC(=O)c1ccccc1Br)c1ccccc1Br,98,10,·,·,·,-1
Cc1ccc(S(=O)(=O)N(CC(=O)Nc2ccccc2C(=O)O)c2cccc(Cl)c2C)cc1,102,50*,-4,90,93,2
CCOC(=O)c1c(C)n(-c2ccc(C)cc2)c2ccc(OCC(O)CNCCCO)cc12 (stereo not drawn),101,-61,40,106,181*,1
CC(C)N1C(=O)S/C(=C/c2ccccc2OCc2ccc(C(=O)O)cc2)C1=O,104,69*,0,113,106,4
COc1cc(NC(=O)CSc2nc3ccccc3n2-c2ccccc2)c(C)cc1[N+](=O)[O-],94,55*,-4,89,91,-2
CCN(CC)S(=O)(=O)c1ccc(OC)c(NC(=O)C2CC(=O)N(c3ccc4c(c3)OCCO4)C2)c1 (stereo not drawn),99,-1,-21,0.0*[inhibitor],-2.0*[inhibitor],0
O=C(NC1CCCC1)C(c1cccnc1)N(C(=O)c1ccco1)c1ccc(F)cc1 (stereo not drawn),97,-6,-2,99,98,0
O=c1c(/C=N/Nc2ccccc2)c(Sc2nnnn2-c2ccccc2)nc2ccccn12,759,-106,·,·,·,99*
CC(=O)c1ccc(NC(=O)C2CCN(S(=O)(=O)c3cccnc3)CC2)cc1,96,0,-2,100,103,0
CCOC(=O)N1CCN(C(=O)c2c[nH]c3ccc(S(=O)(=O)N(C)c4cccc(C)c4)cc3c2=O)CC1,98,-62,-5,94,96,82*
Cc1noc(C)c1COC(=O)c1cccc(S(=O)(=O)N2c3ccccc3CC2C)c1 (stereo not drawn),93,56*,1,104,104,18
CCOc1ccc(N(CC(=O)Nc2ccccc2C(=O)N2CCCC2)S(C)(=O)=O)cc1,97,8,-4,101,97,-1
O=C(NNC1=C(C(=O)C(F)(F)F)CCC1)c1cccc(Cl)c1,112,55*,3,98,100,13
O=c1c(Cl)c(Cl)cnn1Cc1nnc(-c2ccccc2Br)o1,102,-220,7,104,99,157*
CCCN1CCN(CCCNC(=O)c2cc3c(=O)oc4ccc(C)cc4c3s2)CC1,96,-4,3,93,103,-1
CC1(C)Cc2c(sc(N)c2C#N)C(C)(C)N1,97,-1,-8,106,96,13
Cc1cccc(NC(=O)NNS(=O)(=O)c2ccc(F)cc2)c1,97,5,-1,94,95,-1
CCN(CC)CCn1c(SCC(=O)NCc2ccco2)nc2c(sc3ccccc32)c1=O,92,-6,5,104,112,0
Cc1c(CCC(=O)NCCCn2ccnc2)c(=O)oc2c(C)c3oc4c(c3cc12)CCCC4,99,-5,5,100,113,-3
SMILES,ABCB6 inh MLPCN,CRFR2-BP antag,MEKK2 mut-MEK5,MEKK3 PB1 HTS,MEKK2 WT-MEK5,CRFBP-R2 agonist
O=C1CC2(CCN(C(=O)c3cccc(Br)c3)CC2)Oc2ccccc21,93,8,·,·,·,3
CC1Cc2ccccc2N1C(=O)c1cc2cccnc2n(C)c1=O (stereo not drawn),103,-3,·,·,·,1
COc1cccc(NC(=O)c2nc(S(C)(=O)=O)ncc2Cl)c1,96,-3,4,103,106,-1
Cc1ccsc1C1NC(=O)c2c(sc3c2CCN(C)C3)N1 (stereo not drawn),123,-2,13,112,116,65*
O=c1nc(-c2ccccc2)n(-c2ccc(Cl)cc2)[nH]1,100,39,7,96,95,91*
Cc1ccc2[nH]c(C(=O)N/N=C/c3ccccc3C(=O)O)c(-c3ccccc3)c2c1,99,6,-3,103,99,72*
CCN(CC)CCNc1ncnc2c1sc1nc(N3CCCC3)c3c(c12)CC(C)(C)OC3,96,-1,32,110,150*,0
CCNc1c2c3c(cccc3n(C)c1=O)C(=O)c1ccccc1-2,·,-158,-7,99,83,179*
O=C(CSc1cccc[n+]1[O-])c1cc(Cl)ccc1Cl,93,-1,-1,103,109,1
CCOC(=O)[C@H]1[C@H]2COc3ccccc3[C@@H]2N2C(=O)CN(CC3CCCO3)C(=O)[C@@]12C (stereo partly drawn),99,-3,·,·,·,-1
COc1ccc(Cc2c(N)nc(N)nc2N)cc1,121,-10,9,100,110,3
C#CC[N+]1(CC#Cc2ccccc2)CCOCC1,103,3,3,102,103,-1
CC(C)C(C(=O)N1CCN(C(=O)OC(C)(C)C)CC1)n1cc(-c2cn([C@@H](C)C(=O)N3CCN(C(=O)OC(C)(C)C)CC3)nn2)nn1 (stereo partly drawn),·,·,3,74,80,·
COc1ccc(C)c2sc(N(CCN(C)C)C(=O)/C=C/c3cccs3)nc12,89,2,13,103,145*,4
COc1ccc2nc(N/C(N)=N/C(=S)Nc3ccccc3)nc(C)c2c1,94,-10,-8,100,91,-1
CC(c1ccco1)N(C(=O)c1ccccc1NS(=O)(=O)c1ccc(Cl)c([N+](=O)[O-])c1)c1ccccn1 (stereo not drawn),100,52*,-2,97,93,15
CC(OC(=O)c1cc(=O)[nH]c2ccccc12)C(=O)NC1CCCCC1C (stereo not drawn),97,3,·,·,·,-3
O=C(Nc1ncc(S(=O)(=O)c2ccc([N+](=O)[O-])cc2)s1)c1cccc2ccccc12,100,-70,-2,99,94,112*
